The results in this text go back to PubChem BioAssay AID430 (Sanford-Burnham Center for Chemical Genomics, 2006).

The whole screen tested about 63,000 compounds, of which about 1,100 (1.7%) were called active. No stated cut-off is given here; in the data, active means cytotoxicity above about 50%; inactive means the rest. Only a selection was taken, and actives are over-represented in it overall. Entries with a potency or affinity are not part of this list.

The test in a line: HPDE-C7 pancreatic duct cell viability loss – fluorescence, HTS (AID 430).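 Further: cells exposed to compound for 48 hours before viability readout; 0% = vehicle and 100% = reference cytotoxic drug.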 As to conditions: HPDE-C7 pancreatic duct cells viability, at 10 µM, active compounds read high.
Regarding `Cc1ccc(/C(O)=C2\C(=O)C(=O)N(c3cc(C)on3)C2c2cccc(Br)c2)cc1` (configuration not stated), the cytotoxicity was 49.9% (inactive).

For `Nc1ccccc1-c1nnc(SCc2ccccc2F)[nH]c1=O`, the cytotoxicity was 3.6% (inactive).

As for `COCc1cc(=O)[nH]c(Nc2nc(C)c3ccc(C)cc3n2)n1`, the cytotoxicity was 5.4% (inactive).

Consider `COc1cccc(NC(=O)C2CCCN2C(=O)Nc2cccc(F)c2)c1` (configuration not stated), for which the cytotoxicity was 9.8% (inactive).

With `Cc1ccc(Nc2nc(CSc3nnnn3-c3ccccc3)cs2)cc1`, the cytotoxicity is 32.1% (inactive).

Turning to `O=S(=O)(Nc1nc2ccccc2nc1NCc1ccco1)c1ccc(Cl)cc1`, the cytotoxicity is 18.1% (inactive).

Take `CS(=O)(=O)N1CCc2cc(S(=O)(=O)N3CCN(Cc4ccc5c(c4)OCO5)CC3)ccc21`: the cytotoxicity was 6.1% (inactive).

As to `Cn1c(N2CCC(C(N)=O)CC2)nc2c1c(=O)n(Cc1ccc(Br)cc1)c(=O)n2C`, the cytotoxicity was 28.6% (inactive).

For the compound `CN(c1ccccc1)S(=O)(=O)c1ccc(C(=O)Nc2nccs2)cc1`, the cytotoxicity was -7.3% (inactive).

Regarding `Cc1oc(-c2cccc(Cl)c2)nc1CN1CCC(C(=O)N2CCN(c3ccccc3F)CC2)CC1`, the cytotoxicity was 54.5% (active).

For the compound `O=C(OCc1ccc(F)cc1Cl)c1ccccn1`, the cytotoxicity was 4.8% (inactive).

Turning to `C=CCSC1=C(C#N)C(c2ccccc2Cl)CC(=O)N1` (configuration not stated), the cytotoxicity was -33.8% (inactive).

As for `CN(C)c1ccc(-c2nn3c(-c4ccc(Cl)cc4Cl)nnc3s2)cc1`, the cytotoxicity is 60.2% (active).

For `CCOc1ccc(N2C(=O)C3CCCN3C2=O)cc1` (configuration not stated), the cytotoxicity is 3.6% (inactive).

As to `CC(C)(C)OC(=O)N1CCN(c2ccc(NC(=O)c3cc4ccccc4oc3=O)cc2)CC1`, the cytotoxicity is -30.1% (inactive).

For the compound `Cc1ccc(Cl)c(Nc2ccccc2C(=O)O)c1Cl`, the cytotoxicity is 66.2% (active).

For the compound `O=C(O)CCC(=O)N1CCc2cc(S(=O)(=O)NC3CCCc4ccccc43)ccc21` (configuration not stated), the cytotoxicity was 3.4% (inactive).

For `O=C(O)C1C2CCC(O2)C1C(=O)NCCC1=CCCCC1` (configuration not stated), the cytotoxicity was 21.4% (inactive).

In the case of `CCCC(=O)Nc1cc(-c2nn(C)c(=O)c3ccccc23)ccc1N1CCCCC1`, the cytotoxicity was -10.2% (inactive).

In the case of `Cc1ccc2cc(CN(Cc3cccs3)C(=O)c3ccco3)c3nnnn3c2c1C`, the cytotoxicity was 22.1% (inactive).

Regarding `CCOC(=O)c1cccc(NC(=O)c2cnc3ccccc3n2)c1`, the cytotoxicity is 0.8% (inactive).

Consider `CCCC1COC(Cn2cncn2)(c2ccc(C)cc2)O1` (configuration not stated), for which the cytotoxicity is -5.7% (inactive).

Take `O=C(NCCCN1CCOCC1)c1cc2ccccc2oc1=O`: the cytotoxicity is 3.1% (inactive).

As for `Nc1nc2n(n1)C(c1cccc(Cl)c1)CC(c1ccc(F)cc1)N2` (configuration not stated), the cytotoxicity is 10.8% (inactive).

Take `CCOc1ccc2ccccc2c1C(=O)N1CCN(c2ccccc2)CC1`: the cytotoxicity is 50.5% (active).

With `CCOC(=O)Cc1nnc2c(Nc3ccc(C)cc3)nc3nonc3n12`, the cytotoxicity is -35.8% (inactive).

Take `O=C(COC(=O)c1ccccc1NC(=O)c1ccco1)Nc1ccc2c(c1)OCO2`: the cytotoxicity was -13.5% (inactive).

`Cc1ccc(SC(C)C(=O)NCC(C)C)cc1` (configuration not stated): the cytotoxicity was -2.6% (inactive).

Turning to `CCCCCOC(=O)c1[nH]c2c(c1C)C(=O)CC(c1ccco1)C2` (configuration not stated), the cytotoxicity is 68.9% (active).

Turning to `O=C(Nc1ccc(N2CCN(C(=O)c3ccccc3)CC2)c(Cl)c1)c1ccco1`, the cytotoxicity is -7.6% (inactive).

Regarding `CCOC(=O)CC(=O)CSc1nc(N)c(C#N)c(-c2ccc(F)cc2)c1C#N`, the cytotoxicity was 5.6% (inactive).

Turning to `CC(=Nc1ccccc1)Nc1ccccc1`, the cytotoxicity was -13.5% (inactive).

With `COc1cccc(C2=NOC(C(=O)NCc3ccccn3)C2)c1` (configuration not stated), the cytotoxicity was -11.7% (inactive).

Turning to `CCOc1cc(NC(=O)c2ccco2)c(OCC)cc1NC(=O)CCC(=O)NCc1cccnc1`, the cytotoxicity is 32.8% (inactive).

For the compound `COc1ccc(N2C(=O)CC(N3CCN(c4nc5ccccc5s4)CC3)C2=O)cc1` (configuration not stated), the cytotoxicity is 7.5% (inactive).

On to `CCOc1cc(C(=O)NCCOC)ccc1OC`, for which the cytotoxicity was -6.6% (inactive).

In the case of `Cc1cccc(NC(=O)C2CCCN(S(=O)(=O)c3cccc4cccnc34)C2)c1` (configuration not stated), the cytotoxicity was -12.3% (inactive).

As for `C=CCn1c(O)c(C2=c3ccccc3=NC2=O)sc1=Nc1ccc(O)cc1`, the cytotoxicity was 111% (active).

`CN(c1ccccc1)S(=O)(=O)c1ccc(C(=O)Nc2nnc(-c3ccc(F)cc3)o2)cc1`: the cytotoxicity was 58.9% (active).

As for `Cc1ccc(-n2nnc3c(=O)n(Cc4ccccc4C)cnc32)cc1`, the cytotoxicity is 0.5% (inactive).

With `COc1ccc(-c2[nH]ncc2-c2ccc(Cl)cc2)c(O)c1`, the cytotoxicity is 41.2% (inactive).

As to `CCCSC1=C(C#N)C(c2ccccc2C)CC(=O)N1` (configuration not stated), the cytotoxicity was 10.1% (inactive).

Consider `CN1CCN(c2nc(-c3cccnc3)nc3ccccc23)CC1`, for which the cytotoxicity was -0.2% (inactive).

Regarding `COc1ccccc1-c1cc(-c2cc(Cl)ccc2O)n[nH]1`, the cytotoxicity is -8% (inactive).

Turning to `O=C(CCn1c(=O)[nH]c2ccccc2c1=O)N1CCN(c2cccc(C(F)(F)F)c2)CC1`, the cytotoxicity was -11.5% (inactive).

As to `CCCC1=C(C(=O)OCC)C(c2ccccc2OC)NC(=O)N1` (configuration not stated), the cytotoxicity was -16.5% (inactive).

For the compound `CCn1c(SCc2nc3ccccc3[nH]2)nnc1-c1ccccc1OC`, the cytotoxicity is -14.9% (inactive).

Consider `CCS(=O)(=O)NCCc1csc(-c2ccccc2)n1`, for which the cytotoxicity is -4.2% (inactive).

Consider `Nc1c(C(=O)NC2CCCCC2)c2nc3ccccc3nc2n1/N=C/c1ccco1`, for which the cytotoxicity is 5.1% (inactive).

In the case of `COc1cccc(C(=O)Nc2nnc(-c3ccc(Cl)cc3)o2)c1`, the cytotoxicity was 85.7% (active).

In the case of `CCCCNC(=O)c1c(N)n(/N=C/c2cccnc2)c2nc3ccccc3nc12`, the cytotoxicity is 4% (inactive).

Take `O=C(Cn1cnnn1)Nc1ccccc1Cc1ccccc1`: the cytotoxicity is -2.5% (inactive).

For the compound `COc1cccc(Oc2cncnc2-c2ccc(OC)cc2O)c1`, the cytotoxicity was 20.3% (inactive).

On to `CC(=O)C1=C(C)OC(N)=C(C#N)C1c1ccncc1` (configuration not stated), for which the cytotoxicity was -7% (inactive).

Take `O=C(Oc1cc2oc(=O)c3c(c2cc1Cl)CCCC3)c1ccco1`: the cytotoxicity was -3.8% (inactive).

Consider `COc1cc(-c2nnc3sc(-c4cccs4)nn23)cc(OC)c1OC`, for which the cytotoxicity was 75.8% (active).

Regarding `N#Cc1nc(-c2ccc(F)cc2)oc1NCc1ccccc1`, the cytotoxicity was -17.1% (inactive).

As for `O=C1c2ccccc2-c2onc3ccc(NCc4ccco4)c1c23`, the cytotoxicity was 62.1% (active).

As to `COc1cc(NC(=O)C2CCCC2)c(OC)cc1Cl`, the cytotoxicity is -20.5% (inactive).

For the compound `COc1ccccc1-c1nnc2n1N=C(C)CS2`, the cytotoxicity was -3.3% (inactive).

`COc1ccccc1-c1cc(C(=O)Nc2ccc(F)cc2F)no1`: the cytotoxicity is -11.9% (inactive).

With `CCC(=O)N1CCN(c2ccc(NC(=O)c3ccc4c(c3)OCO4)cc2)CC1`, the cytotoxicity is -5.7% (inactive).

Regarding `COc1ccc(OC)c(C(O)c2coc3ccc(O)c(CN4CCOCC4)c23)c1` (configuration not stated), the cytotoxicity is 1.7% (inactive).

For the compound `CCC(C(=O)c1ccc(O)cc1)c1ccccc1` (configuration not stated), the cytotoxicity is 9.4% (inactive).

`COc1cc(NC(=O)c2ccco2)ccc1NC(=O)c1ccccc1Cl`: the cytotoxicity is 2.8% (inactive).

Take `COc1cc(C2CC(=O)c3c([nH]c(C(=O)OCCOC(C)C)c3C)C2)cc(OC)c1OC` (configuration not stated): the cytotoxicity is 2.4% (inactive).

Take `Cc1nc2ccccc2c(=O)n1/N=C/c1ccc(O)cc1`: the cytotoxicity is 33.8% (inactive).

As to `CCc1cccc(NC(=O)C2CCCN(S(=O)(=O)c3c(C)[nH]c(=O)[nH]c3=O)C2)c1` (configuration not stated), the cytotoxicity is -1.3% (inactive).

With `Cn1c(NCC2CCCO2)nc2c1c(=O)n(Cc1ccccc1)c(=O)n2C` (configuration not stated), the cytotoxicity was 4.9% (inactive).

Take `CCN(CC)S(=O)(=O)c1cccc(C(=O)N2CCCCC2)c1`: the cytotoxicity is 1.9% (inactive).

Take `CCSc1nnc(NC(=O)CSc2nnc(Cc3cccn3C)n2-c2ccc(F)cc2)s1`: the cytotoxicity was 65.6% (active).

Turning to `CNc1oc(Cc2cccc3ccccc23)nc1C#N`, the cytotoxicity was 3.8% (inactive).

Take `COc1cc(NCCCC(C)N)c2ncccc2c1` (configuration not stated): the cytotoxicity was -12.1% (inactive).

On to `CC(C)c1nnc(NC(=O)Cc2cccs2)s1`, for which the cytotoxicity was 1.9% (inactive).

In the case of `CCOc1ccc2[nH]c(=O)c(CN(CCO)C(=O)c3ccc(Br)cc3)cc2c1`, the cytotoxicity is 6.1% (inactive).

As to `Cc1ccc2[nH]c(=O)c(CN(Cc3nnnn3C3CCCC3)C3CCCCC3)cc2c1`, the cytotoxicity is 9.3% (inactive).

For `O=C(NCc1ccc2c(c1)OCO2)c1ccc(-c2ccc(Cl)cc2)o1`, the cytotoxicity was 53.5% (active).

As for `COc1ccc(-c2[nH]ncc2Oc2ccccc2OC)c(O)c1`, the cytotoxicity was 6.8% (inactive).

Consider `Cc1ccccc1NC(=O)CSc1nc2c(c(-c3ccco3)c1C#N)CCCC2`, for which the cytotoxicity was -20.7% (inactive).

Consider `O=C(CSc1nnc(-c2ccc(O)cc2)n1Cc1ccco1)c1cccs1`, for which the cytotoxicity was -1.1% (inactive).

Turning to `CCc1ccc(-c2nc(CN3CCC(C(=O)N4CCN(c5ccccn5)CC4)CC3)c(C)o2)cc1`, the cytotoxicity is 26.2% (inactive).

`O=c1oc2cc(O)ccc2c2c1CCCC2`: the cytotoxicity is 30.9% (inactive).

For the compound `Cn1c(=O)c(=O)n(C)c2cc(S(=O)(=O)N3CCCCC3)ccc21`, the cytotoxicity was 2% (inactive).

For `CCS(=O)(=O)c1nnnn1-c1ccccc1S(C)(=O)=O`, the cytotoxicity was 33.3% (inactive).

Regarding `CCOC(=O)c1[nH]c(C)c(C(=O)NCc2ccc(C)cc2)c1C`, the cytotoxicity is -17.6% (inactive).

Regarding `CSCCC(NC(=O)OC(C)(C)C)C(=O)NC(CC(C)C)C(N)=O` (configuration not stated), the cytotoxicity is -35.4% (inactive).

Consider `COc1ccccc1-c1nnc(NC(=O)c2ccc(S(=O)(=O)N(C)C)cc2)o1`, for which the cytotoxicity is -2.7% (inactive).

Take `CC1=CCC(C(C)(C)NC(=O)c2ccccc2)C/C1=N\O` (configuration not stated): the cytotoxicity was -14.7% (inactive).

Consider `CC/C(=N\O)c1ccc(OC)c(OC)c1`, for which the cytotoxicity is -4.4% (inactive).

For `CC(=O)Oc1cc2c(C(C)=O)coc2c2ccccc12`, the cytotoxicity is 4.5% (inactive).

Take `Cn1c(-c2ccc3c(c2)OCO3)cnc1NCc1ccc(Cl)cc1`: the cytotoxicity is 43.1% (inactive).

With `COc1cccc(CNc2nc3ccccc3n2CCN2CCCCC2)c1`, the cytotoxicity was 11.1% (inactive).

On to `Cc1cc(=O)[nH]c(SC/C=C/c2ccccc2)n1`, for which the cytotoxicity was -13.4% (inactive).

For the compound `Cc1c(C(=O)OCC(C)C)[nH]c2c1C(=O)CC(c1ccco1)C2` (configuration not stated), the cytotoxicity is 63.7% (active).

Regarding `CC(=O)N(Cc1cc(=O)[nH]c2ccccc12)c1cccc(C)c1`, the cytotoxicity was 12% (inactive).

Take `Cc1cccc(N2CCN(c3cccc(C)c3)C2c2cccnc2)c1`: the cytotoxicity is 52.6% (active).

As for `CCC(=O)Nc1nonc1-c1nc2ccccc2n1N(C(=O)CC)C(=O)CC`, the cytotoxicity was 54.2% (active).

Regarding `COc1ccccc1NC(=O)N(Cc1ccco1)Cc1cc2ccc(C)c(C)c2[nH]c1=O`, the cytotoxicity is 72.8% (active).

For `Cn1cc(C(=O)N2CCN(C(=O)c3ccco3)CC2)c2c3ccccc3n(C)c2c1=O`, the cytotoxicity is -1.4% (inactive).

`O=C(Nc1ccc(Cl)cc1)NC1CCCC1Cc1ccco1` (configuration not stated): the cytotoxicity was 55% (active).

Consider `CCOc1cccc(C(=O)Nc2cc(-c3nn4c(C)nnc4s3)ccc2C)c1`, for which the cytotoxicity is -4.1% (inactive).

In the case of `CCC(O)c1cc2c(cc1NC(=O)c1ccc(C)cc1)OCCO2` (configuration not stated), the cytotoxicity was -1.6% (inactive).

Regarding `c1ccc(-c2cn3nc(-c4ccccc4)sc3n2)cc1`, the cytotoxicity is -10.8% (inactive).

For the compound `O=C(Nc1ccc2c(c1)OCO2)c1cc2n(n1)C(C(F)(F)F)CC(c1ccccc1)N2` (configuration not stated), the cytotoxicity is 64.2% (active).

In the case of `CSCCOC(=O)c1[nH]c2c(c1C)C(=O)CC(c1ccco1)C2` (configuration not stated), the cytotoxicity was 64.9% (active).

Regarding `O=C(c1cnc2n(c1=O)CCS2)N1CCN(c2ccc(Cl)c(Cl)c2)CC1`, the cytotoxicity is -3.5% (inactive).

Consider `CC(=O)c1ccc(Oc2cc(C)nc(-n3nc(C)cc3C)n2)cc1`, for which the cytotoxicity was 60.3% (active).
